Only some compounds are listed: those with a hit (about 6.7% of all), similar ones and a draw of the others.
Pf Dd2 inh = blocks growth of Plasmodium falciparum Dd2 parasites; P. falciparum Dd2 growth, SYBR Green, 72 h; hits give low values; activity change, % at 10 µM; 2.3% of 94,000 active; in the data active means activity change below about -80%; inconclusive means no clear call, values can overlap the other calls
C diff HTS = blocks growth of Clostridium difficile; Clostridium difficile clinical isolate growth, OD600, 24 h; hits give low values; growth activity, negative = inhibition, % at 16 µg/mL (by protocol); 0.25% of 86,000 active; AID 1259249;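 active means mean growth activity at or below -80% and every replicate also at or below -80%; inconclusive means mean at or below -80% but some replicate above -80%; inactive means mean growth activity above -80%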;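 further: 0% = DMSO wells and -100% = levofloxacin 16 µg/mL wells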
Tcruzi prolif = blocks T. cruzi growth in NIH3T3 culture; 5.9% of 77,000 active; T. cruzi beta-gal in NIH3T3, GalScreen luminescence, 90 h; inhibition, % at 8.34 µM;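 active means mean inhibition above about 93%, with at least 55% of replicates each passing it, limit read from the data, passing the limit was not always enough; inconclusive means only one of those two conditions holds; inactive means neither condition holds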
An asterisk follows results filed as active; ? = inconclusive; nt = not tested or not shown; ! = repeats disagree.

SMILES	Pf Dd2 inh	C diff HTS	Tcruzi prolif
C[C@@H]1CN([C@H](C)CO)C(=O)c2cc(NS(=O)(=O)c3ccc(Cl)cc3)ccc2O[C@@H]1CN(C)S(=O)(=O)c1ccc(F)cc1	23.3	3.0	33.3
COc1ccc(S(=O)(=O)N(C)C[C@@H]2Oc3c(NC(=O)CCCCCC(=O)Nc4ccccc4N)cccc3C(=O)N([C@@H](C)CO)C[C@@H]2C)cc1	-66.8	1.3	nt
CN(C)C(=O)c1cccc(-c2ccc3c(c2)[C@H]2[C@H](CCN2C(=O)C2CCCCC2)[C@@H](CO)N3)c1	-8.6	0.3	33.5
CCCNC(=O)C[C@H]1C[C@@H]2c3cc(NC(=O)CC4CC4)ccc3O[C@@H]2[C@H](CO)O1	19.0	0.7	-15.1
C[C@@H]1CCCCO[C@H](CN(C)Cc2ccc(C(=O)Nc3ccccc3N)cc2)[C@@H](C)CN([C@H](C)CO)C(=O)c2cc(NS(=O)(=O)c3ccccc3)ccc2O1	-88.9*	-1.2	nt
C[C@H](CO)N1C[C@H](C)[C@H](CN(C)Cc2ccc(C(=O)Nc3ccccc3N)cc2)Oc2c(NC(=O)C3CCCCC3)cccc2C1=O	?	-2.5	79.3
O=C(c1ccncc1)N1CC(=O)N2[C@H](CO)[C@@H](c3ccc(-c4ccccc4)cc3)[C@@H]2C1	-12.7	-9.6	nt
C[C@@H]1CN([C@H](C)CO)C(=O)c2cc(NC(=O)c3ccccc3)ccc2O[C@@H](C)CCCCO[C@@H]1CN(C)C(=O)C1CCCCC1	-84.0*	6.3	-21.8
C[C@@H]1CN([C@@H](C)CO)S(=O)(=O)c2ccc(-c3ccccc3)cc2O[C@@H]1CN(C)Cc1ccncc1	-24.1	nt	31.1
C[C@@H]1CCCCO[C@@H](CN(C)Cc2ccc(C(=O)Nc3ccccc3N)cc2)[C@@H](C)CN([C@H](C)CO)C(=O)c2cc(NC(=O)Cc3ccccc3)ccc2O1	-83.6*	1.7	nt
COc1ccc2c3c(n(C)c2c1)[C@H](CO)N(C(=O)c1cccnc1)CC31CN(C(=O)c2cccnc2)C1	6.1	52.5	nt
OC[C@@H]1[C@@H](c2ccc(C#Cc3ccccc3F)cc2)[C@@H]2CN(CC3CCOCC3)CCCCN12	-7.1	-12.4	72.2
Cc1ccc(-c2ccc(C3[C@@H]4CN(S(=O)(=O)c5cccc(C)c5)C[C@H]3N4)cc2)cc1 (some centres undefined)	-42.5	-94.9*	nt
COc1ccc(S(=O)(=O)Nc2ccc3c(c2)CC(=O)N([C@@H](C)CO)C[C@H](C)[C@H](CN(C)S(=O)(=O)c2ccc(C)cc2)O3)cc1	-86.2*	9.8	-7.3
O=C(Nc1ccc(-c2ccccc2)cc1)[C@H]1[C@H](CO)[C@H]2Cn3c(cccc3=O)[C@H]2N1CC1CCOCC1	-18.8	-9.3	62.7
C[C@@H]1CCCCO[C@H](CN(C)C(=O)C2CCCCC2)[C@H](C)CN([C@H](C)CO)C(=O)c2cc(NC(=O)Nc3ccccc3)ccc2O1	-73.5	-4.1	94.2
C[C@@H]1CCCCO[C@@H](CN(C)C(=O)Nc2cccc3ccccc23)[C@@H](C)CN([C@H](C)CO)C(=O)c2cc(NC(=O)c3ccccc3)ccc2O1	-53.4	6.0	45.0
COc1ccc(CN(C)C[C@H]2OCCCC[C@@H](C)Oc3ccc(NC(=O)Nc4cccc5ccccc45)cc3C(=O)N([C@@H](C)CO)C[C@H]2C)cc1	-89.2*	-17.5	122.4
Cc1ccc(S(=O)(=O)N(C)C[C@@H]2OCCCC[C@@H](C)Oc3ccc(NS(=O)(=O)c4ccccc4)cc3C(=O)N([C@@H](C)CO)C[C@H]2C)cc1	-27.7	2.7	52.4
COCC#Cc1ccc2c(c1)O[C@@H](CN(C)Cc1cccnc1)[C@H](C)CN([C@H](C)CO)S2(=O)=O	-25.6	-2.1	51.5
C[C@@H]1CCCCO[C@H](CN(C)C(=O)c2ccccc2)[C@@H](C)CN([C@H](C)CO)C(=O)c2cc(NC(=O)Nc3ccccc3)ccc2O1	-5.8	2.0	-61.2
N#C[C@@H]1[C@@H](c2ccc(C3=CCCCC3)cc2)[C@H](CO)N1C(=O)NC1CCCC1	-79.7	4.3	nt
C[C@@H]1CN([C@H](C)CO)C(=O)c2cccc(NS(=O)(=O)c3ccccc3)c2O[C@H]1CN(C)Cc1ccc(Oc2ccccc2)cc1	-86.0*	14.7	50.3
C[C@@H]1CCCCO[C@@H](CN(C)CC2CCCCC2)[C@H](C)CN([C@H](C)CO)C(=O)c2cc(NC(=O)Nc3ccc4c(c3)OCO4)ccc2O1	-81.0*	3.3	79.1
O=C(C[C@@H]1CC[C@@H]2[C@H](COC[C@@H](O)CN2S(=O)(=O)c2ccc(F)cc2)O1)NCC1CC1	-1.5	-22.0	16.4
SMILES	Pf Dd2 inh	C diff HTS	Tcruzi prolif
COc1ccc(NC(=O)N(C)C[C@@H]2OCCCC[C@H](C)Oc3ccc(NC(=O)Nc4ccc5c(c4)OCO5)cc3C(=O)N([C@@H](C)CO)C[C@@H]2C)cc1	-15.9	4.8	43.8
COc1ccc2c3c([nH]c2c1)[C@H](CO)N(C(=O)Nc1cccc(F)c1)CC31CN(S(=O)(=O)c2cccc(C)c2)C1	-51.5	-0.2	nt
C[C@H]1CN([C@@H](C)CO)S(=O)(=O)c2ccc(C#CC3CCCC3)cc2O[C@H]1CN(C)Cc1ccccc1C(=O)O	53.8	-1.3	nt
COc1cccc(-c2ccc3c(c2)O[C@@H](CN(C)C(=O)c2ccccc2F)[C@H](C)CN([C@H](C)CO)S3(=O)=O)c1	-79.3	1.3	nt
Cc1ccc(-c2ccc3c(c2)O[C@@H](CN(C)C(=O)C2CC2)[C@@H](C)CN([C@H](C)CO)S3(=O)=O)cc1	-10.0	nt	107.6
COc1ccc(CN(C)C[C@H]2OCCCC[C@@H](C)Oc3ccc(NC(=O)Nc4cccc5ccccc45)cc3C(=O)N([C@H](C)CO)C[C@H]2C)cc1	-86.7*	-11.4	118.5
O=C(Nc1ccc(C(F)(F)F)cc1)N1C[C@@H]2N[C@H](C1)C2c1ccc(-c2ccccc2)cc1 (some centres undefined)	3.0	-97.9*	nt
COc1ccc(S(=O)(=O)Nc2ccc3c(c2)C(=O)N([C@H](C)CO)C[C@@H](C)[C@@H](CN(C)CC2CC2)O3)cc1	-42.6	3.8	2.7
COc1ccc(S(=O)(=O)N[C@@H]2CC[C@H](CCn3cc(-c4ccccc4F)nn3)O[C@@H]2CO)cc1	-92.1*	-0.8	12.2
C[C@@H]1CN([C@@H](C)CO)C(=O)c2cc(C3=CCCC3)cnc2O[C@@H]1CN(C)S(C)(=O)=O	22.7	-4.9	nt
C[C@@H]1CN([C@@H](C)CO)C(=O)c2cccc(NC(=O)CCCCCC(=O)Nc3ccccc3N)c2O[C@H]1CN(C)C(=O)Nc1ccc(C(F)(F)F)cc1	-83.7*	0.3	nt
CCCN(C)C[C@H]1OCCCC[C@@H](C)Oc2ccc(NC(=O)c3ccccc3)cc2C(=O)N([C@@H](C)CO)C[C@H]1C	-91.4*	-1.0	-0.5
C[C@@H]1CCCCO[C@H](CN(C)Cc2ccc(C(F)(F)F)cc2)[C@@H](C)CN([C@@H](C)CO)C(=O)c2cc(NC(=O)Nc3ccc(F)cc3)ccc2O1	-79.5	nt	93.4
